Screening results (PubChem)
Sampled rows, rich in hits. Any-hit rate of the full collection: about 19%.
TGFb SMAD3 inh = qHTS for Inhibitors of TGF-b; HepG2 CAGA-GFP TGF-b/SMAD3 reporter, GFP fluorescence, 18 h; TGF-beta stimulated, 500 pg/mL final; Potency, µM (doses to about 46.1 µM), for inactives: at the highest dose activity, negative = inhibition, hits mostly inhibitors; 410,000 tested, 1.2% active; further: potency means the concentration at half of the fitted maximal effect; on the % scale 0 is the no-effect control and ±100 the full control effect; nearly all actives have a fitted effect of over 65% in size
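First, reporter cells (HEPG2 CAGA-GFP) rested 2 h at 37 degrees C. Next, compounds were pinned in and TGF-beta added to 500 pg/mL final. After 18 h, GFP was imaged per cell and summed per well.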
ASM inhibitor = Inhibitors of Secretory Acid Sphingomyelinase (S-ASM): qHTS; Sphingomyelin phosphodiesterase (Homo sapiens), P17405; placental ASM, HMU-PC fluorogenic substrate, 60 min; Potency, µM (doses to about 57.5 µM), for the others: top-dose activity change, negative = inhibition, hits mostly inhibitors; 340,000 tested, 0.006% active; AID 504937, 2011; further: potency means the concentration at half of the fitted maximal effect
Target sequence (P17405 47-631 limits assumed): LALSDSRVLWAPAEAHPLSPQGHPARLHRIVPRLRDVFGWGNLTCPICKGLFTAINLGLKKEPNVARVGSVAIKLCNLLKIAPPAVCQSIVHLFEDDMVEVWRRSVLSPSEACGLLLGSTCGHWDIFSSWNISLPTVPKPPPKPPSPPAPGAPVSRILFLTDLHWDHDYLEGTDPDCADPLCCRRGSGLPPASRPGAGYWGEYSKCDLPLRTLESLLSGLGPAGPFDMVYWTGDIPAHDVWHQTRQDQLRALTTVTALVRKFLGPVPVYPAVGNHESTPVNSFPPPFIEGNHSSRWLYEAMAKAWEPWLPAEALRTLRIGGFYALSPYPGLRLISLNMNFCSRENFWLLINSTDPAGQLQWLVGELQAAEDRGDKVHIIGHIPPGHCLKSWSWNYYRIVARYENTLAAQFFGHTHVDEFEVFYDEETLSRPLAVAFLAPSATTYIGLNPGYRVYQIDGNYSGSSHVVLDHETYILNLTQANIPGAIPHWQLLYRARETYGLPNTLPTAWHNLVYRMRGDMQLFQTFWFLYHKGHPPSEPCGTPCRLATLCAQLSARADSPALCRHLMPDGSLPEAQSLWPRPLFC
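Fluorescence read-out (Ex 386 nm, Em 447 nm) after stopping the reaction at pH 10. Enzyme: ASM from human placenta; substrate HMU-PC0, 9 uM final; 60 min, 37 °C. Compound preincubation 10 min, ambient temperature.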
DT40 TDP1 no CPT = qHTS for Inhibitors of human tyrosyl-DNA phosphodiesterase 1 (TDP1): qHTS in cells in absence of CPT; AID 686978, 2013; 420,000 tested, 15% active; Potency, µM (top dose mostly 46.2 µM), for inactives: at the top dose activity change, negative = growth inhibition, hits mostly inhibitors; DT40 Tdp1-/- hTDP1 cells, no CPT, ATP luminescence, 48 h; further: potency means the concentration at half of the fitted maximal effect; on the % scale 0 is the no-effect control and ±100 the full control effect; nearly all actives have a fitted effect of over 55% in size
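Growth kinetics read by CellTiter-Glo luminescence after ≥48 hr at 37 °C. Cells: DT40 Tdp1-/- stably carrying human TDP1, 400 per well, compound exposure in the absence of CPT (DMSO vehicle).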
HepG2 tox = qHTS for Inhibitors of TGF-b: Cytotox Counterscreen; HepG2 CAGA-GFP viability, ATP luminescence, 18 h; Potency, µM (top dose mostly 46.1 µM), for inactives: at the highest dose activity change, negative = cytotoxicity, hits mostly cytotoxic; 410,000 tested, 0.76% active; AID 588856, 2011; further: potency means the concentration at half of the fitted maximal effect
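HepG2 CAGA-GFP cells (1000/well, DMEM with 1% FBS) received compound, then TGF-beta at 500 pg/mL final, and were incubated 18 hours at 37 degrees C. Viability was read by CellTiter-Glo luminescence. Media-only wells were set as complete cell-killing and DMSO as no toxicity.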
DT40 TDP1 CPT = qHTS for Inhibitors of human tyrosyl-DNA phosphodiesterase 1 (TDP1): qHTS in cells in presence of CPT. Potency, µM (doses to about 46.2 µM), for inactives: at the highest dose activity change, negative = growth inhibition, most hits filed as inhibitors. chicken DT40 Tdp1-/-;hTDP1 cells + 20 nM CPT, ATP luminescence, 48 h. 420,000 tested, 12% active; further: potency means the concentration at half of the fitted maximal effect; on the % scale 0 is the no-effect control and ±100 the full control effect; nearly all actives have a fitted effect of over 55% in size
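Chicken DT40 Tdp1-/- cells complemented with human TDP1, 400 cells/well, exposed to compounds plus 20 nM camptothecin for at least 48 h at 37 C; viability read as ATP content by CellTiter-Glo luminescence.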
IL-1B inflam inh = qHTS for Inhibitors of Inflammasome Signaling: IL-1-beta AlphaLISA Primary Screen; THP-1 LPS/ATP IL-1B secretion, AlphaLISA, 16 h; hits give low values; activity change, % at 57.5 µM; 360,000 tested, 4.7% active; AID 743279, 2014; in the data active means activity change below about -50%; inconclusive means mostly about -30% to -49%; further: on the % scale 0 is the no-effect control and ±100 the full control effect
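THP-1 cells pretreated 1 hr with compounds (up to 57.5 uM final), then stimulated with LPS (250 ng/mL final) plus ATP (1.25 mM final); secreted IL-1B measured by AlphaLISA after 16 hr, decreased signal indicating inhibition.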
An asterisk follows results filed as active; i = inactive; ? = inconclusive; . = no result given. Unless noted, the call rests on the fitted dose curve; in most records, active means well fitted curve in the direction sought with a large enough effect; inconclusive means small, poorly fitted or top-dose-only effect, or another doubt; inactive means no such curve, though single readings can be large; an effect the other way counts as inactive or inconclusive.

SMILES	TGFb SMAD3 inh	ASM inhibitor	DT40 TDP1 no CPT	HepG2 tox	DT40 TDP1 CPT	IL-1B inflam inh
CCc1ccc(C(=O)C[n+]2cccc3cc(OC)ccc32)cc1	?	52%	3.3µM*	-34%	2.9µM*	?
CCN(CC)S(=O)(=O)c1ccc(Cl)c(NC(=S)NC(=O)C2CCCC2)c1	?	-5%	18µM*	-35%	23µM*	?
Cc1ccc(OCCn2cc(C(=O)C3CCCCC3)c3ccccc32)cc1	-11%	.	18µM*	-32%	21µM*	.
Cc1ccc(NC(=O)Cn2cnc3cc([N+](=O)[O-])ccc3c2=O)cc1	-11%	9%	-13%	18%	-18%	1
CC(Oc1ccc2c(c1)c1ccnc3c4ccccc4c(=O)n2c13)C(=O)NCCN1CCOCC1 (stereo unspecified)	0%	i	7.3µM*	11µM*	8.2µM*	-51*
O=C(O)c1ccccc1O	-4%	5%	-5%	4%	6%	19
COc1ccc(C(=O)NCC(c2cccs2)N2CCc3ccccc32)cc1OC (stereo unspecified)	-22%	-5%	21µM*	-22%	?	-12
Cc1ccc(C(CC(=O)N2CCCC2)c2ccccc2)c(O)c1 (stereo unspecified)	-11%	1%	6%	-7%	3%	5
O=C(Nc1cccc(-c2csc(Nc3ccc(Cl)cc3)n2)c1)c1ccccc1	?	-19%	16µM*	-17%	8.2µM*	-59*
CCOc1ccc(C2c3c(oc4cc(C)c(C)cc4c3=O)C(=O)N2CCCN2CCOCC2)cc1 (stereo unspecified)	-16%	4%	4%	-25%	-20%	-19
CCC(C)c1ccccc1N1CC(C(=O)N2CCN(c3ccccc3)CC2)CC1=O (stereo unspecified)	-20%	.	23µM*	-5%	15µM*	-3
COc1ccc(C)cc1NC(=O)c1nnn(CC(=O)Nc2c(C)cccc2C)c1N	1%	.	-10%	-3%	0%	.
COc1cccc(C2CC(c3cccs3)=NN2C(=O)c2ccco2)c1O (stereo unspecified)	5%	-9%	-11%	7%	-1%	13
c1ccc(-c2noc(-c3ccc4ccccc4c3)n2)nc1	0%	1%	23µM*	-57%	?	15
Cc1ccccc1Cc1c(C)nc2c(C(=O)NCc3ccc4c(c3)OCO4)cnn2c1C	-2%	2%	?	-1%	18µM*	0
COc1cc(OC)c(NC(=O)C(=O)CC(=O)c2ccc(C)cc2C)cc1Cl	-1%	-2%	2.6µM*	4%	4.6µM*	-6
COc1cc(C2CC(=O)N(CC(=O)Nc3ccccc3F)c3ccccc3S2)cc(OC)c1OC (stereo unspecified)	-17%	.	.	-36%	.	.
Cc1ccc(NC(=O)c2cccc(S(=O)(=O)N(C)c3ccccc3)c2)cc1S(=O)(=O)N1CCOCC1	?	-2%	23µM*	-5%	23µM*	0
CN1c2ccccc2C(O)=C(C(=S)Nc2ccc(Cl)cc2)S1(=O)=O	-10%	10%	21µM*	-48%	16µM*	-13
CSCCC(c1nnnn1C(C)(C)C)N1CCN(C/C=C/c2ccccc2)CC1 (stereo unspecified)	-25%	.	?	-20%	?	-9
O=C(Cc1cccs1)Nc1ccc(-c2nc3ccccc3[nH]2)cc1	1%	-1%	21µM*	-46%	?	-53*
Cc1ccccc1C(=O)N1CCN(c2ccc(NC(=S)NC(=O)c3ccco3)cc2)CC1	?	-3%	26µM*	-24%	23µM*	?
COc1ccc(OC)c(NS(=O)(=O)c2ccc3[nH]c(=O)[nH]c3c2)c1	11%	.	?	-4%	-22%	27
O=C(NCCOc1ccccc1Cl)C(=O)c1c[nH]c2ccccc12	?	-4%	?	-19%	?	-20
O=C(CC12CC3CC(CC(Br)(C3)C1)C2)NC1CCCC1	-1%	0%	-1%	-6%	6%	16
SMILES	TGFb SMAD3 inh	ASM inhibitor	DT40 TDP1 no CPT	HepG2 tox	DT40 TDP1 CPT	IL-1B inflam inh
O=C(c1ccccc1Cl)N1CCN(Cc2ccc3c(c2)OCO3)CC1	?	2%	-15%	-27%	-13%	?
Cc1sc(NC(=S)NC(=O)CCc2ccccc2)c(C(N)=O)c1C	?	3%	0.18µM*	13%	0.21µM*	44
CN(CC(=O)Nc1cccc(F)c1)C(=O)c1cccc(S(=O)(=O)N2CCN(Cc3ccccc3)CC2)c1	?	.	8.2µM*	-22%	8.2µM*	9
CCc1ccc(-n2c(=O)c3c4c(sc3n(Cc3ccc(F)cc3)c2=O)CCCC4)cc1	-7%	.	-20%	-16%	-13%	.
Cc1cc(C)n(-c2ccc(C(=O)N3CCN(S(=O)(=O)c4cccc(Br)c4)CC3)cc2)n1	?	-2%	21µM*	-41%	21µM*	0
Cc1cc(C)cc(N(C(=O)CCC(=O)Nc2cc(C)on2)C(C(=O)NC2CCCC2)c2ccco2)c1 (stereo unspecified)	-13%	-2%	21µM*	-6%	?	-5
O=S(=O)(c1ccccc1)N1CCC2(CCCN(c3ccccc3)C2)CC1	.	.	?	.	6%	.
CCCc1ccc2oc(C(=O)N(C)CCn3ccnc3C)c(C)c2c1	?	-1%	13µM*	-42%	21µM*	9
CC(=O)N1CCC(O)(c2ccc3c(c2)OCO3)CC1	4%	0%	0%	-8%	-9%	20
CC(C)Cc1cc(C(=O)N(C)C2CCCN(Cc3ccccc3F)C2)n(C)n1 (stereo unspecified)	-1%	1%	?	-15%	?	32
COc1cccc(C(=O)Nc2cccc(NC(=O)c3ccccc3Cl)c2)c1	-23%	-5%	?	-19%	?	?
CCCSc1ccc([C@@H]2[C@H]3C(=O)N(CC)C(=O)[C@H]3[C@]3(C(=O)OC)CCCN23)cc1	1%	-6%	?	-11%	?	5
CCOC(=O)C1=CN(CC2CCCO2)C=C(C(=O)OCC)C1c1ccccc1C(F)(F)F (stereo unspecified)	-6%	i	18µM*	-2%	?	-11
CCSc1nc2c(c(=O)[nH]c(=O)n2C)n1CC(O)COc1ccc(Cl)cc1 (stereo unspecified)	?	.	9.2µM*	0%	?	.
Cc1cccc(-c2ccc(O)cc2CN2CCN(c3ncc(Cc4ccccc4)cn3)CC2)c1	.	.	21µM*	.	?	-7
Cc1ccc2c(c1)c1c(c(=O)n(-c3ccccc3C)c(=O)n1CC(=O)NCCC1=CCCCC1)n2C	2%	.	?	-1%	?	.
